This is one part of a sample in which hits are shown more often than they occur.
TDP1 cell noCPT: qHTS for Inhibitors of human tyrosyl-DNA phosphodiesterase 1 (TDP1): qHTS in cells in absence of CPT. AID 686978, 2013. DT40 Tdp1-/- hTDP1 cells, no CPT, ATP luminescence, 48 h. 420,000 tested, 15% active. Potency, µM (titrated, usually from 46.2 µM), inactives show top-dose activity change, negative = growth inhibition, actives largely listed as inhibitors; also: potency is read from the fitted curve at half-maximal effect; nearly all actives have a fitted effect of over 55% in size
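Luminescent ATP content (CellTiter-Glo) served as the growth readout. Knockout chicken DT40 cells expressing human TDP1 were exposed to compounds without camptothecin for a minimum 48 hr at 37 °C.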
IL1B secr inh: inhibitors of inflammasome signaling (IL-1 beta secretion); THP-1 LPS/ATP IL-1B secretion, AlphaLISA, 16 h; stronger effect = lower value; activity change, % at 57.5 µM; 360,000 tested, 4.7% active; AID 743279; in the data active = activity change below about -50%; inconclusive = mostly about -30% to -49%
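THP-1 cells pretreated 1 hr with compounds (up to 57.5 uM final), then stimulated with LPS (250 ng/mL final) plus ATP (1.25 mM final); secreted IL-1B measured by AlphaLISA after 16 hr, decreased signal indicating inhibition.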
HT1080 IDH1KD tx: HT-1080 IDH1 knockdown cell toxicity (counter line). AID 686971. Potency, µM (titrated, usually from 46.1 µM), for inactives: at the highest dose activity, negative = toxicity, hits mostly cytotoxic. HT-1080 IDH1 knockdown viability, ATP luminescence, 48 h. 360,000 tested, 2% active;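 also: potency is read from the fitted curve at half-maximal effect; 0% = DMSO wells and -100% = cell-free medium wells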
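Using the IDH1-knockdown HT-1080 line run in the same batch and compound series as the NT line, viability after 48 h at 37 °C was determined by CellTiter-Glo luminescence and expressed as % activity.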
ALOX12 inh: blocks human arachidonate 12S-lipoxygenase; P18054; purified 12hLO, xylenol orange hydroperoxide absorbance; Potency, µM (highest dose often 108 µM), without a hit: top-dose activity change, negative = inhibition, actives largely listed as inhibitors; 580,000 tested, 1.1% active; AID 1671190; also: potency is read from the fitted curve at half-maximal effect
Target sequence (P18054 whole entry, looked up): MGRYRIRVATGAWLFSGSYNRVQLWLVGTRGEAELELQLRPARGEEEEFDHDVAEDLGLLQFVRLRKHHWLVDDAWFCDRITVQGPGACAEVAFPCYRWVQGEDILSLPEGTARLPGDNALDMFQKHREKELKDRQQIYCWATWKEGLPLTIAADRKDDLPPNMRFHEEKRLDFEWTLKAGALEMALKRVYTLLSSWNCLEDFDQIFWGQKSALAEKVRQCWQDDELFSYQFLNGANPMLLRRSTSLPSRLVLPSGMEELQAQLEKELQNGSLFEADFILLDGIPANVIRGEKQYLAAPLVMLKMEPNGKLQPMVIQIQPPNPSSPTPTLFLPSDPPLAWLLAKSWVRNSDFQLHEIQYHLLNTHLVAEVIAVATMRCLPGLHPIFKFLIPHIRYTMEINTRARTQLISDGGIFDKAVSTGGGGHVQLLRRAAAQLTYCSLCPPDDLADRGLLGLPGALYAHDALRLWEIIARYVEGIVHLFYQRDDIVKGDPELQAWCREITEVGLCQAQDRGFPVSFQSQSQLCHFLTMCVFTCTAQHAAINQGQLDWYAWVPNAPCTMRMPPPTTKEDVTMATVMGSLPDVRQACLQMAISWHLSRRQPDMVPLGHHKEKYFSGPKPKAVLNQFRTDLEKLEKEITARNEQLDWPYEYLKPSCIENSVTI
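Purified human 12hLO at 150 nM in 25 mM Hepes, 0.01% Triton X-100, pH 7.0, preincubated 15 min at room temperature with compound. Reaction started with 40 uM arachidonic acid, 30 min at room temperature. Hydroperoxide measured by Fe-xylenol orange, 573/405 nm absorbance ratio.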
TDP1 cell CPT: growth inhibition of DT40 Tdp1-/-;hTDP1 cells with camptothecin (screen for TDP1 inhibitors) | chicken DT40 Tdp1-/-;hTDP1 cells + 20 nM CPT, ATP luminescence, 48 h | Potency, µM (top dose mostly 46.2 µM), inactives show at the top dose activity change, negative = growth inhibition, actives largely listed as inhibitors | 420,000 tested, 12% active; also: potency is read from the fitted curve at half-maximal effect; nearly all actives have a fitted effect of over 55% in size
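Cell growth measured by CellTiter-Glo luminescence after a minimum 48 h, 37 C compound exposure with 20 nM CPT in Tdp1-knockout DT40 cells stably expressing hTDP1, seeded 400/well; qHTS titration format.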
HT1080-NT tox: kills 2HG-producing HT-1080-NT fibrosarcoma cells; Potency, µM (titrated, usually from 46.1 µM), for the others: at the highest dose activity, negative = less viability, most hits filed as cytotoxic; HT-1080-NT fibrosarcoma viability, CellTiter-Glo ATP luminescence, 48 h; 360,000 tested, 1.6% active;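 also: NT is the 2HG producing partner of a matched IDH1 knockdown line; potency is read from the fitted curve at half-maximal effect; 0% = DMSO-treated cells and -100% = media-only wells without cells; nearly all actives have a fitted effect of over 55% in size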
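Toxicity toward the 2HG-producing NT line was scored as %Activity, normalised to DMSO and no-cell wells, from CellTiter-Glo luminescence after 48 hours' treatment.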
Starred values were filed as active, the others as inactive; i = inactive; u = inconclusive; x = no result shown; [ ] = another dose, or the depositor's remark. Unless noted, calls follow the shape of the dose curve; as a rule, active = well fitted curve in the direction sought with a large enough effect; inconclusive = small, poorly fitted or top-dose-only effect, or another doubt; inactive = no such curve, though single readings can be large; an effect the other way counts as inactive or inconclusive. Unless noted, % is scaled to controls: 0 for no effect and ±100 for the full control effect.

SMILES | TDP1 cell noCPT | IL1B secr inh | HT1080 IDH1KD tx | ALOX12 inh | TDP1 cell CPT | HT1080-NT tox
Cc1nn(-c2ccccc2)c(N2CCCCC2)c1/C=N/NC(=O)c1ccncc1 | 23µM* | 12 | -4% | -1% | 13µM* | -11%
CCc1ccc(/C=N\NC(=O)c2ccc(Br)o2)s1 | 23µM* | -8 | -16% | 7% | u | -1%
CCOC(=O)c1cc2n(n1)CC(C)(C(=O)NC1CCCC1)N(CCc1cccs1)C2=O (stereo unspecified) | x | x | x | -11% | x | x
CC(C)COC(=O)c1ccc2c(c1O)C(=O)c1ccccc1C2=O | 23µM* | -12 | 19% | 0% | u | 4%
Cn1nc(-c2ccc(N3CCOCC3)c(NS(=O)(=O)c3ccc(Cl)cc3)c2)c2ccccc2c1=O | 26µM* | 9 | 18µM* | 0% | 18µM* | u
Cc1nnc(NC(=O)c2cccc(S(=O)(=O)N3CCN(C)CC3)c2)s1 | -25% | 16 | 7% | -24% | -11% | 7%
CCc1ccccc1NC(=O)N1CCC(N2CCN(Cc3ccccn3)C(=O)C2=O)CC1 | x | x | x | 1% | x | x
COc1ccc(-c2oc3ccc(-c4ccc(OC)nc4)cc3c2-c2ccc(OC)cc2)cc1 | 15µM* | -7 | 3% | 17% | u | 6%
CN(C(=O)c1oc(=O)c2ccccc2c1-c1ccccc1)c1cccc(Cl)c1 | 23µM* | x | x | -18% | 18µM* | x
O=C(OCc1ccc(Br)cc1)c1cc([N+](=O)[O-])ccc1N1CCOCC1 | 0.46µM* | 22 | 2.6µM* | 8% | 0.73µM* | u
CNCc1ccccc1Sc1cc(O)ccc1O | 3.7µM* | -100* | u | u | 1.8µM* | u
Cc1cc(Br)cn2c(Cc3ccccc3)c(-c3ccco3)nc12 | u | -19 | u | u | u | u
COCC1CN(C2CCC2)CC12CCN(C(=O)CC1CCCC1)CC2 (stereo unspecified) | x | x | x | 62% | x | x
CCCCCC(C)NC(=O)/C=C/c1ccc(C)cc1 (stereo unspecified) | x | x | x | -23% | x | x
Cc1cc(OCCn2cc(/C(N)=N/O)c3ccccc32)ccc1Cl | u | -14 | u | -33% | 26µM* | u
CC(C)c1ccc(OCC(O)CN2CCN(c3ccccc3)CC2)cc1 (stereo unspecified) | u | -74* | 16µM* | u | u | u
CN(CC1CCOCC1)C(=O)Nc1cc(F)cc(F)c1 | x | x | x | -8% | x | x
Cc1ccc(OCCCc2c(C)n[nH]c2C)cc1 | 16µM* | -16 | -22% | 6.3µM* | u | -15%
O=C(Nc1ccc(Br)cc1)c1cccc(S(=O)(=O)Nc2ccccn2)c1 | 16µM* | i | -12% | 1% | -17% | -17%
Cc1ccc(C2CC(=O)N3CN(Cc4ccccc4)CSC3=C2C#N)cc1 (stereo unspecified) | x | x | x | 5.6µM* | x | x
Cc1ccc(NS(=O)(=O)c2cc3c4c(cccc4c2)C(=O)NC3=O)cc1 | 9.2µM* | 14 | u | -18% | u | u
Cn1nc(C(=O)N2CCN(CC(=O)N3CCCC3)CC2)c2ccccc2c1=O | x | x | x | -1% | x | x
COc1ccccc1NC(=O)C1=C(C)NC2=C(C(=O)CC(c3ccc(OC)c(OC)c3)C2)C1c1coc2ccccc2c1=O (stereo unspecified) | u | -24 | -12% | -26% | u | -1%
CCC(=O)N1CCN(c2ccc(NC(=O)c3ccc([N+](=O)[O-])o3)cc2Cl)CC1 | 5.2µM* | -107* | 7.3µM* | u | 0.82µM* | 12µM*
Cc1nc(Nc2ccc(O)cc2)c2c3c(sc2n1)CCCC3 | u | 14 | -24% | u | u | u
SMILES | TDP1 cell noCPT | IL1B secr inh | HT1080 IDH1KD tx | ALOX12 inh | TDP1 cell CPT | HT1080-NT tox
O=C(O)c1ccco1 | x | x | x | -12%[176 µM] | x | x
C=C(Br)CNCCCC | x | x | x | -19% | x | x
COP(=O)(OC)c1nc(-c2ccc(C)cc2)oc1N1CCCCC1 | 15µM* | u | -3% | 0% | u | 0%
Cc1cnc2c(S(=O)(=O)NC(c3cccs3)C(C)C)cccc2c1 (stereo unspecified) | x | x | x | -10% | x | x
Cc1cc(C)c(NC(=O)Cn2c(=O)c3cccn3c3ccccc32)c(C)c1 | -26% | 10 | 7% | u | u | 4%
Cc1cc(Br)cn2c(Cc3ccccc3)c(-c3ccc(C#N)cc3)nc12 | u | -3 | -22% | u | 18µM* | -28%
O=C(Nc1cccc(S(=O)(=O)N2CCOCC2)c1)c1ccc(OCc2cn3ccccc3n2)cc1 | x | x | x | 34% | x | x
CCCC(=O)N1CCN(c2ccc(NC(=O)c3cc4ccccc4o3)cc2Cl)CC1 | 3.7µM* | -111* | 21µM* | 120% | 3.3µM* | 18µM*
CCN(CC)CC(O)CN1c2ccccc2Sc2ccccc21 (stereo unspecified) | u | -68* | 0% | x | u | -14%
COc1cc(CN2CCN(c3ncccc3C#N)CC2CCO)cc(OC)c1 (stereo unspecified) | x | x | x | 8% | x | x
O=C(C1CCC(CNS(=O)(=O)c2cccs2)CC1)N1CCN(c2ccc(Cl)cc2)CC1 (stereo unspecified) | 4.1µM* | -15 | 0% | u | 6.5µM* | u
COc1ccc(-c2c(-c3ccsc3)oc(=O)c3cc(OC)c(OC)cc23)cc1 | u | 40 | 9% | -15% | u | 13%
Cn1c2nc(=O)n(-c3ccccc3)c(=O)c-2nc2c1CCCC2 | u | 11 | -13% | x | 21µM* | -11%
CCOC(=O)N1CCN(c2c(NCc3ccc(F)cc3)c(=O)c2=O)CC1 | 3.3µM* | 42 | 5.2µM* | -3% | 4.1µM* | 5.2µM*
Cc1ccccc1Cn1cc(NC(=O)c2cc(C(C)C)on2)cn1 | x | x | x | 13% | x | x
COc1ccc(-c2csc3ncn(-c4ccccc4OC)c(=O)c23)cc1OC | 23µM* | -13 | u | 6% | u | -26%
C/C=C/c1ccc(OCCCCN2CCN(CC)CC2)c(OC)c1 | 29µM* | -11 | -16% | u | u | -14%

Source: PubChem BioAssay (National Center for Advancing Translational Sciences (NCATS))
